According to PubChem BioAssay:
Active and inactive are the calls of the source. Unless noted, how the calls were made is not given here.

How the values were obtained:
[1] = tested on: Wnt5a (protein binding on small-molecule microarray); assay: Wnt5a binders on small-molecule microarray, primary screen, biophysical, 635/667 nm fluorescence (AID 1142); settings: 635 nm fluorescence, higher = more signal;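 further: fluorescence read at 667 nm with signal to noise per printed feature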
[2] = cell viability in Huh7 cells, primary screen, cytotoxicity control for HCV replication inhibitor project, CellTiter-Glo luminescence, basal, 48 h (AID 1143); settings: Huh7 HCV replicon, higher = more signal, called active from +8 up or from −8 down;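 further: Huh7 hepatoma cells carrying a hepatitis C replication reporter with no stimulus; test concentration not given here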
[3] = P. aeruginosa biofilm formation inhibitors, primary screen, PAO1 strain, BacTiter-Glo luminescence, LB-PBS (AID 1144); settings: 12 h, higher = more signal
[4] = CREB reporter modulators without forskolin, primary screen, cell-based, PC12, CRE-LacZ reporter, unstimulated (AID 1145); settings: no forskolin, luminescence, 4.5 h, higher = more signal, called active from +8 up or from −8 down
[5] = CREB reporter modulators under forskolin, primary screen, cell-based, PC12, CRE-LacZ reporter, forskolin-stimulated (AID 1146); settings: luminescence, 4.5 h, higher = more signal, called active from +8 up or from −8 down;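 further: PC12 cells with 6xCRE LacZ reporter stimulated by forskolin 10 µM; beta-galactosidase reporter signal reflecting CREB driven transcription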
[6] = molecular target: Streptavidin (Streptomyces avidinii) (UniProt P22629); assay: streptavidin binders on small-molecule microarray, primary screen, artefact control for SMM compound annotation, biophysical, 635/667 nm fluorescence (AID 1147); settings: streptavidin binding, higher = more signal;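 further: signal reflects streptavidin binding to arrayed compounds as a control protein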
Streptavidin (Streptomyces avidinii), sequence (P22629 whole entry, looked up): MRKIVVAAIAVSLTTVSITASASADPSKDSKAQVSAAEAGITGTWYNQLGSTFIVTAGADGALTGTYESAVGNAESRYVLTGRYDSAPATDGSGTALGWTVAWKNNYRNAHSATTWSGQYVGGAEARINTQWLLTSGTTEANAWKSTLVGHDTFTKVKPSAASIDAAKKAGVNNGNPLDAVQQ

[7] = small-molecule binders of probe aInhba, primary screen, biochemical, small-molecule microarray, 635/667 nm fluorescence (AID 1148); settings: higher = more signal;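 further: score merges 667nm spot fluorescence with signal-to-noise for antibody binding to printed compounds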
[8] = molecular target: Torsin-1A (Homo sapiens) (UniProt O14656); assay: torsin A binders from cell lysate, primary screen, small-molecule microarray, wild-type, 635/667 nm (AID 1149); settings: COS7 hTOR1A-WT lysate, 635 nm fluorescence, higher = more signal
Torsin-1A (Homo sapiens), sequence (O14656 whole entry, looked up): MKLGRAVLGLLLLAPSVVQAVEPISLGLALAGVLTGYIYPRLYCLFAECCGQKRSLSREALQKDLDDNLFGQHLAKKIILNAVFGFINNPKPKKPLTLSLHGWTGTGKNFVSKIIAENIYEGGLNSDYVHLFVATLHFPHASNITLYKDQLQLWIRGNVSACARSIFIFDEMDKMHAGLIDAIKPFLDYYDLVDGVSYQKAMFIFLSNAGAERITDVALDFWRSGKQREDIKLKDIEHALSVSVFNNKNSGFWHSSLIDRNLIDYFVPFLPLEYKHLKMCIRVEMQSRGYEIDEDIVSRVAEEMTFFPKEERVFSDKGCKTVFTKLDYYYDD

[9] = molecular target: Torsin-1A (Homo sapiens) (UniProt O14656); assay: small-molecule binders of mutant TOR1A in lysate, primary screen, cell lysate, small-molecule microarray, COS7 lysate, 635/667 nm fluorescence (AID 1150); settings: COS7 hTOR1A mutant lysate, 635 nm fluorescence, higher = more signal;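 further: score pools 667 nm emission and signal to noise measuring lysate protein binding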
[10] = tested on: Sonic hedgehog protein (Shh); assay: small-molecule binders of Shh protein, primary screen, biochemical, small-molecule microarray, 635/667 nm fluorescence (AID 1151); settings: small-molecule microarray binding, 635 nm fluorescence; higher = more signal;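 further: Shh protein binding to compounds spotted on small-molecule microarray slides; score combines spot fluorescence intensity with signal-to-noise across triplicate slides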
[11] = E. coli DRC41 culture turbidity changes, primary screen, E. coli filamentation inducer project, strain DRC41, OD650, 48 h (AID 1152);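 further: E. coli MC1000 strain DRC41 lacking acrAB efflux pump and sulA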; settings: E. coli DRC41 (acrAB sulA), higher = more signal, called active from +8 up or from −8 down
[12] = small-molecule binders of probe aLefty1, primary screen, biochemical, small-molecule microarray, 635/667 nm fluorescence (AID 1153); settings: higher = more signal;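 further: score merges spot fluorescence with signal-to-noise ratio from the scanned slide images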
[13] = PSAC antagonists in infected red cells, primary screen, cell-based, P. falciparum Indochina, OD700, 1 h (AID 1154); settings: P. falciparum Indochina infected RBC osmotic lysis, higher = more signal, called active from +8 up or from −8 down
[14] = PSAC antagonists in infected red cells, primary screen, cell-based, P. falciparum Indochina, OD700, 2 h (AID 1155);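 further: lysis reports solute entry through the parasite surface anion channel PSAC; channel blockers reduce lysis of infected cells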; settings: P. falciparum Indochina infected erythrocytes, osmotic lysis OD700; higher = more signal, called active from +8 up or from −8 down
[15] = osmotic lysis modulators in infected erythrocytes, primary screen, PSAC antagonist project, cell-based, P. falciparum Indochina, OD700, 3 h (AID 1156); settings: higher = more signal, called active from +8 up or from −8 down
[16] = PSAC antagonists in infected red cells, primary screen, cell-based, P. falciparum Indochina, OD700, 18 h (AID 1157); settings: P. falciparum Indochina infected erythrocytes, osmotic lysis OD700, 18 h; higher = more signal, called active from +8 up or from −8 down
[17] = modulators of S6 phosphorylation in cells, primary screen, cell-based, A549, cytoblot, luminescence, serum-stimulated (AID 1158); settings: A549 phospho-S6 cytoblot, 5 h, higher = more signal;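 further: serum-stimulated A549 lung adenocarcinoma cells; signal is phosphorylated S6 detected by cytoblot immunostaining with HRP secondary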
[18] = molecular target: NADPH oxidase 2 (Homo sapiens) (UniProt P04839); assay: NOX2-dependent H2O2 signal modulators, primary screen, NOX inhibitor project, cell-based, HEK293-NOX2, PMA-stimulated, Amplex Red fluorescence (AID 1159); settings: 45 min, higher = more signal, called active from +8 up or from −8 down; further: test concentration not given here
NADPH oxidase 2 (Homo sapiens), sequence (P04839 whole entry, looked up): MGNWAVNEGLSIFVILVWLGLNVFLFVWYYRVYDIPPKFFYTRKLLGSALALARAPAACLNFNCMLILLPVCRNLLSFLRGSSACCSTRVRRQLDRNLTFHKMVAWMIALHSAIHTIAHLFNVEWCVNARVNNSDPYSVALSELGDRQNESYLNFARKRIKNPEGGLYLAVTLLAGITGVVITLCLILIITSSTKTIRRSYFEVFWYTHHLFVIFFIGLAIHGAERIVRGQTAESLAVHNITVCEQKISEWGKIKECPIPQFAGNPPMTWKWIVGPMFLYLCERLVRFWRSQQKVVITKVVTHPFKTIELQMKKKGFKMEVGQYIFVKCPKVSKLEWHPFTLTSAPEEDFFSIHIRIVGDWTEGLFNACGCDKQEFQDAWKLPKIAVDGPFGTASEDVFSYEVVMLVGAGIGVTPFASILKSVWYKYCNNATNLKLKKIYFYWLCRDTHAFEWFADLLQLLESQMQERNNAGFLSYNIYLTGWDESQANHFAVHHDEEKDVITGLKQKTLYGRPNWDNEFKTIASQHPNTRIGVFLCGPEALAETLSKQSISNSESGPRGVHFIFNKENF

[19] = molecular target: NADPH oxidase 4 (Homo sapiens) (UniProt Q9NPH5); assay: NOX4-dependent H2O2 signal modulators, primary screen, NOX inhibitor project, cell-based, HEK293-NOX4, tetracycline-induced, Amplex Red fluorescence (AID 1160); settings: 45 min, higher = more signal, called active from +8 up or from −8 down
NADPH oxidase 4 (Homo sapiens), sequence (Q9NPH5 whole entry, looked up): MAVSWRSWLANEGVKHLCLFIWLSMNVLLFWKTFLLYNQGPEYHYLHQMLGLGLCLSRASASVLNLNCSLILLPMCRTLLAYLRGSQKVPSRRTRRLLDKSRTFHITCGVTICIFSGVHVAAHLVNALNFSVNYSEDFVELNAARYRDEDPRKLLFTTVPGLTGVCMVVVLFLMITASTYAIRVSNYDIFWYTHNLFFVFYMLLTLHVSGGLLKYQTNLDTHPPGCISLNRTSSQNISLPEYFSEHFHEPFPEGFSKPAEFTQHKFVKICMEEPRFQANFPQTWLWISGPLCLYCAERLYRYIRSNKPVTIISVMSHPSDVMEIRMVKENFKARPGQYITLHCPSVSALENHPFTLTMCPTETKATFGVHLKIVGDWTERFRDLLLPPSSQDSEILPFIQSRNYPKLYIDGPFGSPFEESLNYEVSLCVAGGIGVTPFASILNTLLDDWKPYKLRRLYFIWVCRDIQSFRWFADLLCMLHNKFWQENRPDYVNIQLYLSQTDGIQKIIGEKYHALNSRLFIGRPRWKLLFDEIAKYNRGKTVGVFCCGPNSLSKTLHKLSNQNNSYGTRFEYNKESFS

[20] = molecular target: NADPH oxidase 5 (Homo sapiens) (UniProt Q96PH1); assay: NOX5-dependent H2O2 signal modulators, primary screen, NOX inhibitor project, cell-based, HEK293-NOX5, Amplex Red fluorescence (AID 1161); settings: HEK293-NOX5, ionomycin, 45 min, higher = more signal
NADPH oxidase 5 (Homo sapiens), sequence (Q96PH1 whole entry, looked up): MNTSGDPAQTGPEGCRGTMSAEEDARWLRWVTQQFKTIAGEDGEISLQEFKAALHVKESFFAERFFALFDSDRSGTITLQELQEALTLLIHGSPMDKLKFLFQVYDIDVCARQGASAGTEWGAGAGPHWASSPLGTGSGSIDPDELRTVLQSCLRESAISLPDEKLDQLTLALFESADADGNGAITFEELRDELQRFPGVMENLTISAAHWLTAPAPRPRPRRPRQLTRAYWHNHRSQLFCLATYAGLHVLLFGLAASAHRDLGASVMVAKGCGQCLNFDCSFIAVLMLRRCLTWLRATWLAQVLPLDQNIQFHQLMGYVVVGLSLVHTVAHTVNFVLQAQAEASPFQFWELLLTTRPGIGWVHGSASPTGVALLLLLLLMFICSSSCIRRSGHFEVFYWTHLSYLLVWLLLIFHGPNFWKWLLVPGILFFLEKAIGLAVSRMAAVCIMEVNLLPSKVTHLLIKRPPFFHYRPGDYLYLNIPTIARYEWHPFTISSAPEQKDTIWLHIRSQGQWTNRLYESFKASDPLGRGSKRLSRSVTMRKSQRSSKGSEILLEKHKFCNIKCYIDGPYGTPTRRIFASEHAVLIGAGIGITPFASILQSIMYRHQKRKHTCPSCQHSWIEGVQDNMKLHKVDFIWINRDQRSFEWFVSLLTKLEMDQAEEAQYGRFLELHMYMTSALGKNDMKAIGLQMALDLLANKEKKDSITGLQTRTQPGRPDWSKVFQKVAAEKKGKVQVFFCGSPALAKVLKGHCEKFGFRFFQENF

Structure (SMILES)	composite z-score [1]	z-score [2]	z-score [3]	z-score [4]	z-score [5]	composite z-score [6]	composite z-score [7]	composite z-score [8]	composite z-score [9]	composite z-score [10]	z-score [11]	composite z-score [12]	z-score [13]	z-score [14]	z-score [15]	z-score [16]	z-score [17]	z-score [18]	z-score [19]	z-score [20]
C=CCC(OC(C)=O)[C@@H]1[C@@H](N(Cc2cccc3ccccc23)C(=O)Cc2ccc(OC)cc2)c2cc(OCCCO)ccc2N1C(=O)c1ccc2ccccc2c1 (stereo not given in full)	-0.186	-3.04 (inactive)	-0.719 (inactive)	0.0458 (inactive)	-0.383 (inactive)	0.172	-0.152	0.794	-0.118	0.239	0.808 (inactive)	0.147	0.79 (inactive)	-0.443 (inactive)	-0.214 (inactive)	-0.691 (inactive)	1.2	-2.11 (inactive)	-1.24 (inactive)	-0.827
CC(C)C[C@@H]1NC(=O)[C@@H]2C[C@H](C(=O)NCCCCCCNC(=O)CS)[C@H](c3cccc(OCCO)c3)N2C1=O	0.971	0.0734 (inactive)	-0.253 (inactive)	0.688 (inactive)	0.0025 (inactive)	1.22	0.159	1.15	1.18	2.38	-1.05 (inactive)	0.196	7.13 (inactive)	1.57 (inactive)	1.01 (inactive)	0.792 (inactive)	-0.485	1.56 (inactive)	0.427 (inactive)	-0.196
O=C1C[C@@](C(=O)NCc2ccccc2)(c2ccc([N+](=O)[O-])cc2)[C@@H](c2ccc(CO)cc2)N1C1CCCCC1	0.203	-4.1 (inactive)	-0.967 (inactive)	0.531 (inactive)	-0.932 (inactive)	-0.0057	0.333	0.944	0.812	0.998	1.09 (inactive)	0.857	0.661 (inactive)	-0.881 (inactive)	-0.436 (inactive)	-0.877 (inactive)	1.58	-0.522 (inactive)	0.333 (inactive)	0.0696
O=C(NC1CC1)[C@@H]1c2ccccc2C(=O)N(Cc2cc(C(F)(F)F)cc(C(F)(F)F)c2)[C@H]1c1ccc(CO)cc1	-0.0738	-4.67 (inactive)	0.0176 (inactive)	1.14 (inactive)	-1.05 (inactive)	0.0581	-0.248	-0.73	-0.727	0.658	-0.0602 (inactive)	-0.308	2.63 (inactive)	0.26 (inactive)	1.12 (inactive)	-0.558 (inactive)	2.41	-0.397 (inactive)	-1.17 (inactive)	-2.23
O=C1O[C@H](Cc2ccccc2)[C@@H]2[C@H]3C=CCCC=C3CN2[C@H]1Cc1ccc(O)cc1	-0.311	-0.0514 (inactive)	-0.818 (inactive)	-0.0546 (inactive)	1.11 (inactive)	-0.0955	0.214	-0.2	-0.632	-0.282	0.676 (inactive)	0.0811	3.72 (inactive)	0.0962 (inactive)	0.0059 (inactive)	0.157 (inactive)	-0.253	-2.69 (inactive)	-1.58 (inactive)	-1.3
O=C1C[C@]2(c3ccc([N+](=O)[O-])cc3)C(=O)N(C3CC3)c3cc(CO)ccc3[C@H]2N1C1CCCCC1	-0.0069	1.09 (inactive)	-0.21 (inactive)	0.802 (inactive)	0.634 (inactive)	0.358	-0.159	-0.145	-0.192	0.147	-0.348 (inactive)	0.91	-0.58 (inactive)	0.0608 (inactive)	-1.35 (inactive)	-0.0894 (inactive)	-0.278	0.0692 (inactive)	0.987 (inactive)	0.0695
COCCn1c(C(=O)N(C)C)cc2c1C[C@H]1CN(C(=O)c3ccccc3)[C@@](Cc3ccc(OC)cc3)(C(=O)OC)[C@@H]21	0.198	-1.27 (inactive)	0.491 (inactive)	0.776 (inactive)	0.0711 (inactive)	0.572	-0.0237	0.236	1.11	-0.472	-1.18 (inactive)	0.256	5.82 (inactive)	0.846 (inactive)	1.36 (inactive)	1.23 (inactive)	-0.164	0.556 (inactive)	1.43 (inactive)	1.24
CN(C)CCCCNC(=O)[C@H]1C[C@H]2C(=O)NCC(=O)N2[C@H]1c1ccc(O)cc1	-0.311	0.153 (inactive)	0.0384 (inactive)	-0.943 (inactive)	-0.489 (inactive)	-0.761	-0.344	-0.0276	1.07	1.57	0.327 (inactive)	-0.417	2.9 (inactive)	0.552 (inactive)	0.447 (inactive)	0.3 (inactive)	-0.468	1.06 (inactive)	1.09 (inactive)	1.18
COc1ccc([Si](C)(C)[C@@H]2[C@@H](CC(=O)N3CCC[C@H]3CO)O[C@]3(C(=O)N(Cc4ccc(N5CCOC5=O)cc4)c4ccccc43)[C@H]2C)cc1	-0.014	-3.75 (inactive)	-0.0278 (inactive)	2.4 (inactive)	-1.2 (inactive)	0.084	-0.024	0.515	0.557	1.42	1.3 (inactive)	-0.0099	6.25 (inactive)	0.176 (inactive)	-1.52 (inactive)	-0.774 (inactive)	0.615	2.64 (inactive)	1.57 (inactive)	3.85
